Records with an inconclusive call do not appear. Values without a mark were called inactive. Active and inactive are the calls of the source. Unless noted, calls follow the shape of the dose curve; as a rule, active = well fitted curve in the direction sought with a large enough effect in the repeat runs; inconclusive = weak or mixed curves; inactive = no such curve, though single readings can be large; an effect the other way counts as inactive or inconclusive.
target: Nuclear receptor subfamily 1 group I member 3 (Homo sapiens) (UniProt Q14994); assay: qHTS assay to identify small molecule agonists of the constitutive androstane receptor (CAR) signaling pathway (AID 1224839); conditions: HepG2 hCAR CYP2B6-luciferase, agonist mode, 24 h; series mostly up to 92.4 µM; activation: at the top concentration; also: nearly all actives have a fitted effect of over 15% in size; also: potency is read from the fitted curve at half-maximal effect;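 as to activation: HepG2 cells stably carrying human CAR and a CYP2B6 luciferase reporter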
In short: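 Stable hCAR/CYP2B6-2.2kb HepG2 line in DMEM with 10% FBS; compounds (15 concentrations) and 0.75 uM PK11195 final, 24 h at 37 C/5% CO2, then ONE-Glo luminescence after 30 min.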
% is scaled to controls: 0 for no effect and ±100 for the full control effect.

Chain of Nuclear receptor subfamily 1 group I member 3 (Homo sapiens) (Q14994 whole entry, looked up): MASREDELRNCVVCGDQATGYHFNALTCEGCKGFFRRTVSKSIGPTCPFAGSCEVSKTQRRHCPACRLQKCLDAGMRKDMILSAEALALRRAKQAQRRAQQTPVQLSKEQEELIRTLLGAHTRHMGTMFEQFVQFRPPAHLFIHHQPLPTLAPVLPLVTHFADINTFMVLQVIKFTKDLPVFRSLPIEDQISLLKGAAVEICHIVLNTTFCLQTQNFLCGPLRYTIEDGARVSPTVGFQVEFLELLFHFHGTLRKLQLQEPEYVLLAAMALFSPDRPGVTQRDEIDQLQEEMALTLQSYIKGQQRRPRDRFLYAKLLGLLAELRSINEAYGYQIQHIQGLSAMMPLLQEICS

Row | SMILES | activation | Potency
1 | Cn1cnc2c(=O)[nH]c(N)nc21 | 10.9% | –
2 | N#CCc1ccccc1[N+](=O)[O-] | 7.78% | –
3 | CN(C)CCOC(c1ccc(Cl)cc1)c1ccccn1 (centres undefined) | -5.55% [at 42.5 µM] | –
4 | NC(=S)Nc1cccc2ccccc12 | 2.72% [at 8.39 µM] | –
5 | CC(C)[N+](C)(C)CC(O)COc1cccc2ccccc12 (centres undefined) | -5.77% [at 42.5 µM] | –
6 | Cc1ccccc1Br | -0.655% | –
7 | COc1cccc(OC)c1 | -2.19% | –
8 | CCCc1ccc(N)cc1 | 7.23% | –
9 | C=C(C)C(=O)NCCC[N+](C)(C)C | -4.65% | –
10 | Cc1ccc(N)cc1[N+](=O)[O-] | 5.9% | –
11 | CC(CCO)CCCC(C)(C)O (centres undefined) | 11.2% | –
12 | CCCCCC[C@@H](CCC)C(=O)O | 0.12% [at 42.5 µM] | –
13 | CCCCOCC(C)OCC(C)O (centres undefined) | -1.56% | –
14 | O=C(O)/C=C/c1ccc(/C=C/C(=O)O)cc1 | -1.41% [at 42.5 µM] | –
15 | CC(C)=CC(=O)O | -0.644% | –
16 | NS(=O)(=O)c1cc2c(cc1C(F)(F)F)NC(Cc1ccccc1)NS2(=O)=O (centres undefined) | -1.17% [at 42.5 µM] | –

Row | SMILES | activation | Potency
17 | COc1ccc(N=[N+]([O-])c2ccc(OC)cc2)cc1 | – | 0.762 µM (active)
18 | CO[Si](CCCNCCC[Si](OC)(OC)OC)(OC)OC | 0.148% | –
19 | CC(C=O)Cc1ccc(C(C)C)cc1 (centres undefined) | -1.77% | –
20 | CCCCc1ccc2cccc(S(=O)(=O)O)c2c1 | 0.0822% | –
21 | CCC(C)(C)C1CCC(OC)CC1 (centres undefined) | -1.64% | –
22 | O=C(O)Cc1cc(I)c(Oc2cc(I)c(O)c(I)c2)c(I)c1 | 5.84% [at 42.5 µM] | –
23 | C=C(C)[C@H]1CC=C(C)CC1 | -2.16% | –
24 | COC(=O)C1=C(C)NC(C)=C(C(=O)OCC(C)=O)C1c1ccccc1[N+](=O)[O-] (centres undefined) | 1.03% [at 42.5 µM] | –
25 | N#CCN(CC#N)CCN(CC#N)CC#N | -2.34% | –
26 | CC(C)c1cccc(C(C)C)c1N | -1.97% | –
27 | C1C2OC2C2C1C1CC2C2OC12 (centres undefined) | 1.24% | –
28 | NC1CCN(c2cccc(Cl)n2)CC1 | 1.69% [at 42.5 µM] | –
29 | COC(=O)c1ccc(C(=O)OC)c(C(=O)OC)c1 | 0.356% | –
30 | OCCCCCCO | -1.42% | –
31 | CC(=O)c1ccc(C)cc1 | -1.47% | –

tested on: not listed separately; assay: qHTS assay to identify small molecule antagonists of the estrogen related receptor signaling pathway with the pleiotropic PPARgamma coactivator (PGC) from Tox21 10K library - cell viability counter screen (AID 1224840; active = well fitted cell-killing curve with a large enough effect in the repeat runs, not every such curve was filed as active; also: nearly all actives have a fitted effect of over 40% in size); conditions: PGC/ERR reporter cells viability, CellTiter-Fluor, 17.5 h; series mostly up to 92.4 µM; viability change, negative = cytotoxic: at the top concentration
In short: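 Compounds in DMSO, alongside positive and negative controls, were pinned onto PGC/ERR cells (2,000 per well). Exposure lasted 17.5 hours at 37 C, followed by a 30-minute CellTiter-Fluor incubation and fluorescence reading.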

Row | SMILES | viability change, negative = cytotoxic
32 | Cn1cnc2c(=O)[nH]c(N)nc21 | -2.6%
33 | N#CCc1ccccc1[N+](=O)[O-] | 2.5%
34 | CN(C)CCOC(c1ccc(Cl)cc1)c1ccccn1 (centres undefined) | -11.4% [at 42.5 µM]
35 | NC(=S)Nc1cccc2ccccc12 | 3.04% [at 8.39 µM]
36 | CC(C)[N+](C)(C)CC(O)COc1cccc2ccccc12 (centres undefined) | -0.891% [at 42.5 µM]
37 | Cc1ccccc1Br | -1.42%
38 | COc1cccc(OC)c1 | 10.6%
39 | CCCc1ccc(N)cc1 | 2.89%
40 | C=C(C)C(=O)NCCC[N+](C)(C)C | 4.37%
41 | Cc1ccc(N)cc1[N+](=O)[O-] | 0.278%
42 | Nc1cc(N)cc(C(=O)O)c1 | -1.35%
43 | CC(CCO)CCCC(C)(C)O (centres undefined) | -2.06%
44 | c1ccc2cnncc2c1 | -5.09%
45 | CCCCCC[C@@H](CCC)C(=O)O | 11.7% [at 42.5 µM]
46 | CCCCOCC(C)OCC(C)O (centres undefined) | 2.56%
47 | O=C(O)/C=C/c1ccc(/C=C/C(=O)O)cc1 | 0.254% [at 42.5 µM]
48 | CCC(=O)c1cccc(Cl)c1 | 1.26%
49 | CC(C)=CC(=O)O | -0.862%
50 | NS(=O)(=O)c1cc2c(cc1C(F)(F)F)NC(Cc1ccccc1)NS2(=O)=O (centres undefined) | 14.2% [at 42.5 µM]

Row | SMILES | viability change, negative = cytotoxic
51 | COc1ccc(N=[N+]([O-])c2ccc(OC)cc2)cc1 | 2.12%
52 | C(=C(c1ccccc1)c1ccccc1)c1ccccc1 | -1.37%
53 | CO[Si](CCCNCCC[Si](OC)(OC)OC)(OC)OC | 0.204%
54 | CC(C=O)Cc1ccc(C(C)C)cc1 (centres undefined) | 2.2%
55 | CCCCc1ccc2cccc(S(=O)(=O)O)c2c1 | -0.453%
56 | CCC(C)(C)C1CCC(OC)CC1 (centres undefined) | 2.96%
57 | O=C(O)Cc1cc(I)c(Oc2cc(I)c(O)c(I)c2)c(I)c1 | -1.12% [at 42.5 µM]
58 | C=C(C)[C@H]1CC=C(C)CC1 | 0.319%
59 | COC(=O)C1=C(C)NC(C)=C(C(=O)OCC(C)=O)C1c1ccccc1[N+](=O)[O-] (centres undefined) | -9.72% [at 42.5 µM]
60 | N#CCN(CC#N)CCN(CC#N)CC#N | 10%
61 | C[N+](C)(C)CC[N+]1(C)Cc2c(Cl)c(Cl)c(Cl)c(Cl)c2C1 | 2.9% [at 42.5 µM]
62 | C=CC(=O)N1CCOCC1 | 3.27%
63 | CC(C)c1cccc(C(C)C)c1N | 9.73%
64 | C1C2OC2C2C1C1CC2C2OC12 (centres undefined) | 1.71%
65 | NC1CCN(c2cccc(Cl)n2)CC1 | 3.73% [at 42.5 µM]
66 | COC(=O)CCCCCCCCC(=O)OC | 0.926%
67 | COC(=O)c1ccc(C(=O)OC)c(C(=O)OC)c1 | 0.157%
68 | OCCCCCCO | 0.785%
69 | CC(=O)c1ccc(C)cc1 | 7.45%

tested on: not listed separately; assay: qHTS assay to identify small molecule antagonists of the estrogen related receptor signaling pathway with the pleiotropic PPARgamma coactivator (PGC) from Tox21 10K library (AID 1224841; call rule not given here; also: actives are mostly falling curves and most rising ones were filed inactive; nearly all actives have a fitted effect of over 50% in size; also: potency is read from the fitted curve at half-maximal effect); conditions: PGC/ERR reporter cell line, ONE-Glo luciferase, 18 h; series mostly up to 92.4 µM; activity, negative = inhibition: at the top concentration
In short: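 Compound exposure ran 18 hours at 37 C in PGC/ERR cells (2,000/well) that had first rested 6 hours in a 37 C/5% CO2 incubator. Luciferase activity was then detected with One-Glo after a 30-minute room-temperature step.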

Row | SMILES | activity, negative = inhibition | Potency
70 | Cc1ccccc1Br | -0.345% | –
71 | c1ccc2cnncc2c1 | – | 27.4 µM (active)
72 | CCCCCC[C@@H](CCC)C(=O)O | -20.2% [at 42.5 µM] | –
73 | CCCCc1ccc2cccc(S(=O)(=O)O)c2c1 | 4.96% | –
74 | CCC(C)(C)C1CCC(OC)CC1 (centres undefined) | 6.26% | –
75 | COC(=O)C1=C(C)NC(C)=C(C(=O)OCC(C)=O)C1c1ccccc1[N+](=O)[O-] (centres undefined) | -18.6% [at 42.5 µM] | –
76 | C=CC(=O)N1CCOCC1 | 7.23% | –
77 | CC(C)c1cccc(C(C)C)c1N | -0.707% | –
78 | COC(=O)CCCCCCCCC(=O)OC | 0.707% | –
79 | COC(=O)c1ccc(C(=O)OC)c(C(=O)OC)c1 | -0.895% | –

tested on: not listed separately; assay: qHTS assay to identify small molecule agonists of the estrogen related receptor signaling pathway with the pleiotropic PPARgamma coactivator (PGC) from Tox21 10K library (AID 1224842); conditions: PGC/ERR reporter cell line, luciferase ONE-Glo, 18 h; series mostly up to 92.4 µM; activation: at the top concentration; also: nearly all actives have a fitted effect of over 15% in size
In short: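 Luminescence from One-Glo (30 min, room temperature) measured after PGC/ERR cells had 18 h at 37 C with pinned compound (23 nL in DMSO). Cells had been seeded at 2,000 per well and pre-incubated 6 h.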

Row | SMILES | activation
80 | Cc1ccccc1Br | 0.0125%
81 | c1ccc2cnncc2c1 | -7.24%
82 | CCCCCC[C@@H](CCC)C(=O)O | -5.64% [at 42.5 µM]
83 | CCCCc1ccc2cccc(S(=O)(=O)O)c2c1 | 1.53%
84 | CCC(C)(C)C1CCC(OC)CC1 (centres undefined) | 2.17%
85 | COC(=O)C1=C(C)NC(C)=C(C(=O)OCC(C)=O)C1c1ccccc1[N+](=O)[O-] (centres undefined) | -5.56% [at 42.5 µM]
86 | C=CC(=O)N1CCOCC1 | 2.3%
87 | CC(C)c1cccc(C(C)C)c1N | -0.0967%
88 | COC(=O)CCCCCCCCC(=O)OC | 0.812%
89 | COC(=O)c1ccc(C(=O)OC)c(C(=O)OC)c1 | -0.301%
